# Screens: PubChem, National Center for Advancing Translational Sciences (NCATS)
# The list is not random: actives were taken first. Their share in the collection is about 3.9%.
# HT1080 IDH1KD tx: kills HT-1080 cells with IDH1 knockdown; HT-1080 IDH1 knockdown viability, ATP luminescence, 48 h; Potency, µM (doses to about 46.1 µM), for the others: at the highest dose activity, negative = toxicity, hits mostly cytotoxic; 2% of 360,000 active; AID 686971;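 note: 0% = DMSO wells and -100% = cell-free medium wells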
#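 Using the IDH1-knockdown HT-1080 line run in the same batch and compound series as the NT line, viability after 48 h at 37 °C was determined by CellTiter-Glo luminescence and expressed as % activity.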
# ATXN2 expr inh: reduces ATXN2 reporter expression in HEK-293 cells | HEK-293 ATXN2-luciferase reporter, luminescence, 24 h | Potency, µM (doses to about 57 µM), for the others: at the top dose activity change, negative = inhibition, most hits filed as inhibitors | 0.72% of 360,000 active | AID 1745845; note: % is set by controls: 0 for no effect and ±100 for the full control effect; nearly all actives have a fitted effect of over 55% in size
#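 ATXN2-luciferase reporter cells (luciferase flanked by upstream and downstream ATXN2 gene portions) were treated 24 h at 37 °C with compounds at up to 57 uM. SteadyGlo luminescence gave expression; GF-AFC fluorescence gave viability.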
# HT1080-NT tox: kills 2HG-producing HT-1080-NT fibrosarcoma cells; HT-1080-NT fibrosarcoma viability, CellTiter-Glo ATP luminescence, 48 h; Potency, µM (series often up to 46.1 µM), inactives show top-dose activity, negative = less viability, most hits filed as cytotoxic; 1.6% of 360,000 active; AID 686970;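 note: NT is the 2HG producing partner of a matched IDH1 knockdown line; 0% = DMSO-treated cells and -100% = media-only wells without cells; nearly all actives have a fitted effect of over 55% in size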
#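 A 48-hour cytotoxicity screen used HT-1080-NT cells plated 2 hours before compound delivery. ATP-based CellTiter-Glo luminescence measured viability, normalized to DMSO and no-cell controls.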
# HepG2 tox: HepG2 cytotoxicity, counter-screen for TGF-b inhibitors. HepG2 CAGA-GFP viability, ATP luminescence, 18 h. Potency, µM (titrated, usually from 46.1 µM), inactives show top-dose activity change, negative = cytotoxicity, hits mostly cytotoxic. 0.76% of 410,000 active
#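 HepG2 CAGA-GFP cells (1000/well, DMEM with 1% FBS) received compound, then TGF-beta at 500 pg/mL final, and were incubated 18 hours at 37 degrees C. Viability was read by CellTiter-Glo luminescence. Media-only wells were set as complete cell-killing and DMSO as no toxicity.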
# ATXN viability: viability counter-screen for ATXN expression inhibitors. S2 cells (HEK-293 line with an ATXN2-luciferase reporter) viability, CellTiter-Fluor protease fluorescence, 24 h. Potency, µM (series often up to 56.7 µM), most hits filed as cytotoxic. 0.49% of 400,000 active; note: nearly all actives have a fitted effect of over 40% in size
# TGFb inhibitor: TGF-b pathway inhibition. HepG2 CAGA-GFP TGF-b/SMAD3 reporter, GFP fluorescence, 18 h; TGF-beta stimulated, 500 pg/mL final. Potency, µM (highest dose often 46.1 µM), for inactives: top-dose activity, negative = inhibition, usual class: inhibitors. 1.2% of 410,000 active; note: % is set by controls: 0 for no effect and ±100 for the full control effect; nearly all actives have a fitted effect of over 65% in size
#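 Cell-based qHTS in HEPG2 carrying a CAGA-GFP Smad reporter; compounds added before 500 pg/mL final TGF-beta, 18 h incubation at 37 degrees C, GFP fluorescence quantified per cell by imaging cytometry.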
# * hit, by the source's call; i = inactive; ? = inconclusive; . = not tested or not shown; [ ] = remark or other dose. Calls come from the whole dose curve; as a rule, active = well fitted curve in the direction sought with a large enough effect; inconclusive = small, poorly fitted or top-dose-only effect, or another doubt; inactive = no such curve, though single readings can be large; an effect the other way counts as inactive or inconclusive. Potency is the fitted concentration of half-maximal effect.
SMILES,HT1080 IDH1KD tx,ATXN2 expr inh,HT1080-NT tox,HepG2 tox,ATXN viability,TGFb inhibitor
Cc1ccc(C)c2c1NC(C(=O)O)C1CC=CC21 (configuration not stated),.,.,.,-3.2%,.,-15.8%
CN1CCc2c(c3cnc4cc(Cl)ccc4c3n2C)C1,.,.,.,4.9%,.,-15.4%
Cc1cccc(NC(=O)N2CCC(CN3CCOCC3)CC2)c1C,.,-10.2%,.,-0.3%,i,7.3%
COc1ccc(/C=N\NC(=O)c2ccccc2F)cc1COc1ccc(F)cc1F,2.31µM*,8.8%,2.31µM*,-23.5%,?,?
Cc1ccccc1NC(=O)CSc1nc(-c2ccccc2C)nc2cc(=O)[nH]n12,.,?,.,-38.2%,?,3.55µM*
O=C(OCC(F)(F)F)c1cccc(COc2ccc3ccccc3c2)c1,0.0%[9.24 µM],2µM*,3.0%,11.4%,i,4.1%
c1ccc(-c2nnc(NC3=NCCC3)o2)cc1,-6.9%,?,-0.3%,-17.0%,i,-5.1%
Cc1ccc(-c2noc(CCC(=O)NCCN3CCN(Cc4ccccc4)CC3)n2)cc1,-8.9%,-23.8%,-9.6%,1.26µM*,i,22.5%
Cc1cc(C)n(-c2nc(NCCCN(C)C)c3c4c(sc3n2)COC(C)(C)C4)n1,-25.1%,10.0%,-14.2%,-14.0%,i,-5.0%
Cc1ccc(C)c(N2CCN(S(=O)(=O)c3c(C(=O)N4CCC(C)CC4)c(C)n(C)c3C)CC2)c1,.,.,.,-13.5%,.,-25.8%
O=C(Nc1ncc(Cc2cccc([N+](=O)[O-])c2)s1)c1ccco1,4.61µM*,.,?,-33.1%,i,-3.9%
COc1ccc(C(=O)N(C)Cc2cnn(Cc3ccccc3)c2)cc1S(=O)(=O)N1CCOCC1,5.8µM*,.,5.8µM*,-12.8%,i,?
Oc1ccc(/C=C/c2nc(-c3ccccc3O)n(-c3ccccc3)n2)cc1,?,-27.9%,?,-99.8%,?,?
CCc1ccc2nc3nc(C)cc(C)c3c(N)c2c1,12.6µM*,?,?,-42.5%,.,12.6µM*
COc1ccc(CCNC(=O)CCn2c(=O)[nH]c3cc(OC)c(OC)cc3c2=O)cc1OC,-1.3%,-11.5%,-6.9%,7.6%,i,7.9%
Cn1c(C2CCC2)nc2cc(C(=O)N3CCOc4ccccc4C3)cc(NC(=O)C3CCCO3)c21 (configuration not stated),.,.,.,.,i,.
C=C1C(=O)[C@]23C[C@H]1CCC2[C@@]1(C)C(C[C@@H]3O)[C@](C)(C(=O)OC)CC[C@@H]1O (some centres not stated),2.31µM*,1.58µM*,2.31µM*,5.01µM*,.,0.794µM*
Cc1ccc2nc3c(c(C(=O)O)c2c1)CCC3,1.5%[9.24 µM],1.6%,0.7%,-31.9%,i,2.6%
CC(C)(C)n1ncc2c(=O)n(Cc3cc(F)c(F)cc3Cl)cnc21,.,.,.,6.1%,.,9.1%
C(=C\c1nnc2c3ccccc3ncn12)/c1ccccc1,5.8µM*,1.0%,?,-12.6%,i,-17.5%
O=C1CC[C@@H](CN(Cc2cccnc2)C2CCN(c3ccc(NC(=O)c4cnccn4)cc3)CC2)N1,.,.,.,.,i,.
O=S1(=O)CCO[C@H]2CCCC[C@@H]2N1Cc1ccc(Cl)cc1,.,.,.,-20.1%,.,-23.7%
O=C(O)c1ccc(OCCN2CCCCC2)cc1,.,12.8%,.,.,i,.
CCSc1nsc(NC(=O)Nc2ccccc2F)n1,-28.6%,38.0%,?,-39.3%,?,?
O=[N+]([O-])c1cc(Cl)cc(/C=N\Nc2ccccn2)c1O,?,7.08µM*,?,-44.0%,?,?
SMILES,HT1080 IDH1KD tx,ATXN2 expr inh,HT1080-NT tox,HepG2 tox,ATXN viability,TGFb inhibitor
COc1cc(CNC(=O)c2cnn(-c3ncc4c(n3)-c3ccccc3CC4)c2C)cc(OC)c1OC,.,.,.,.,i,.
Cc1cccc(/C=N/NC(=O)c2c(-c3ccccc3)noc2C)c1O,?,3.55µM*,?,-2.0%,i,?
COc1ccc(-c2cc3nc(C)c(CCC(=O)N4CCN(c5ccc(F)cc5)CC4)c(C)n3n2)c(OC)c1,.,-7.8%,.,-1.2%,i,5.0%
COc1ccc(CCNC(=O)c2cc3cc(Cl)ccc3nc2N)cc1OC,18.4µM*,-14.1%,-7.2%,.,i,.
CN(C)CCCN(Cc1cc2cc3c(cc2[nH]c1=O)OCO3)C(=S)Nc1cccc(Cl)c1,-21.8%,-26.7%,14.6µM*,-36.7%,i,?
Cc1cn([C@@H](CCCCNC(=O)OC(C)(C)C)C(=O)NCCCCCCCCCCC(=O)N2CCN(C(=O)OC(C)(C)C)CC2)nn1,?,?,20.6µM*,-11.5%,15.8µM*,11.2µM*
COc1ccc(CCCC(=O)N/N=C/c2cccc(OC)c2O)cc1C,?,12.6µM*,?,-15.2%,i,?
N#CC1=C(N)Oc2ccc3ccccc3c2C1c1cccnc1 (configuration not stated),?,.,8.2µM*,-27.4%,.,-25.7%
COc1cc2nc(NC(=O)c3ccco3)sc(=O)c2cc1OC,-17.8%,1.2%,?,-8.6%,i,17.5%
COc1cc(/C=N/NC(=O)COc2c(C)cc([N+](=O)[O-])cc2C)ccc1OC(=O)c1ccccc1,18.4µM*,-7.1%,?,-15.7%,i,-3.0%
Cc1cc2c(cc3c(SCc4cccc(F)c4)nnc(C)n32)o1,.,.,.,-34.8%,.,.
